# Assay outcomes: PubChem BioAssay, National Center for Advancing Translational Sciences (NCATS)
# HCMV antiviral: human cytomegalovirus inhibition; HFF cells, HCMV-luciferase reporter, 72 h; active compounds read low; activity change, negative = inhibition, % at 57.5 µM; 4.5% of 410,000 active; AID 1259415; in the data active = activity change below about -60%; inconclusive = no clear call, values can overlap the other calls; inactive = above about -39%
#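 Two-dose cell screen: HFF monolayers treated with compounds and infected with luciferase-expressing HCMV at 1 PFU/cell, 72 h at 37C, then lysed for luciferase measurement.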
# Pf growth 96h: P. falciparum growth inhibition at 96 hours. P. falciparum luciferase reporter growth, 96 h. Potency, µM (highest dose often 28.7 µM), actives largely listed as inhibitors. 6.9% of 320,000 active
#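 Plates of compound plus infected erythrocytes (2% hematocrit, 0.05% parasitemia final) incubate 96 hours, 37 C, 5% CO2. Detection reagent added; reduced luminescence from the parasites' luciferase reporter flags inhibition.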
# Lassa entry inh: Lassa virus entry inhibition; 1.2% of 300,000 active; Lassa virus pseudotype entry inhibition, cell reporter; Potency, µM (highest dose often 37.9 µM), usual class: inhibitors; AID 540256; calls by dose curve; tested in HEK293 cells; also: nearly all actives have a fitted effect of over 50% in size
# HCV inhibitor: HCV inhibition | 3.4% of 340,000 active | Potency, µM (series often up to 41.8 µM), most hits filed as inhibitors | Huh7.5.1 HCVcc-Cre infection, luciferase reporter, 44 h
#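 Luciferase read-out (15 sec integration) after a 15 min room-temperature substrate step quantifies HCVcc-Cre infection. Cells, 1,000 per well, had compound added 4 h post-plating, then virus at ~0.5 moi, and were cultured 44 h.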
# Marburg entry inh: Marburg virus entry inhibition; Potency, µM (doses to about 37.8 µM), actives largely listed as inhibitors; Marburg virus pseudotyped entry inhibition, cell reporter; 1.8% of 300,000 active; calls by dose curve; tested in HEK293 cells
# Pf growth 48h: inhibits P. falciparum growth in the first generation, 48 h; P. falciparum luciferase growth in erythrocytes, 48 h; AID 504832; Potency, µM (titrated, usually from 28.7 µM), actives largely listed as inhibitors; 5.9% of 310,000 active
#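 Cell-based growth assay: transgenic P. falciparum expressing firefly luciferase, cultured in red cells within RPMI 1640 containing 0.5% w/v Albumax, 24 mM bicarbonate and gentamycin. A drop in luciferase activity indicates inhibition.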
# Hits are given with their value; . = inactive; ? = inconclusive; / = not tested or not shown. Only some compounds are listed: those with a hit (about 14% of all), similar ones and a draw of the others. Unless noted, calls follow the shape of the dose curve; as a rule, active = well fitted inhibition curve with a large enough effect; inconclusive = small, poorly fitted or top-dose-only effect, or another doubt; inactive = no such curve, though single readings can be large or run the other way.
SMILES,HCMV antiviral,Pf growth 96h,Lassa entry inh,HCV inhibitor,Marburg entry inh,Pf growth 48h
CC(=O)c1cccc(NC(=O)COC(=O)Cn2cnc3ccccc32)c1,.,/,/,.,/,/
CCN1CCC(N(Cc2ccc(F)cc2)C(=O)Nc2cc(Cl)ccc2C(=O)OC)CC1,.,/,?,/,/,/
CCc1ccccc1NC(=O)CCS(=O)(=O)c1cccc2nonc12,.,/,.,/,?,/
Clc1ccc(CN2CCCCCC2)cc1,.,?,.,.,.,.
CCCc1cc(C(=O)Nc2cc(C)ccc2O)no1,-69,.,?,?,?,.
c1ccc(NC2=NCCN2CCC2CCCCC2)cc1,.,?,/,.,/,.
O=C(Nc1cccc([N+](=O)[O-])c1)N1CCN(c2ccccc2)CC1,-63.8,.,.,?,.,.
COc1ccc(-n2c(=O)c3c4c(sc3n(Cc3ccccc3)c2=O)CN(C(C)=O)CC4)cc1OC,.,/,/,/,?,/
CN(C)CCNC(=O)c1cccc(-c2cnc3c(NC=O)cc(-c4cccs4)cn23)c1,-87,/,/,/,/,/
Cc1cc(/C=N/n2cnnc2)c(C)n1-c1ccc(OCc2ccc(Cl)cc2)cc1,-91.5,11.7µM,?,7.94µM,?,/
O=C(Nc1ccccc1)c1cc2ccc3ccccc3c2s1,.,.,.,11µM,?,.
OCC[C@@H]1C[C@H](O)[C@@H](O)[C@@]2(OCc3ccc(CO)cc32)O1,.,/,/,/,/,/
COc1cccc(-c2csc3ncnc(Sc4nnnn4C)c23)c1,-99.4,/,/,/,/,/
FC(F)(F)C1=CC(c2ccc(Br)cc2)=NCCN1,.,6.57µM,.,.,.,?
Cc1ccc(O)c(C(=O)c2cc(C#N)c3nc4ccccc4n3c2)c1,.,.,.,5µM,.,.
Cc1cc(Br)ccc1OCCCCN1CCC(C)CC1,-60.2,.,?,12.6µM,?,14.7µM
COc1ccc(OCc2nn3c(Cn4cnc5ccccc54)nnc3s2)cc1,-68,.,.,?,?,?
Cc1c(N=C2NN=C(c3c[nH]c4ccccc34)CS2)c(=O)n(-c2ccccc2)n1C,.,?,/,.,/,4.15µM
Oc1ccc(C[C@H]2CNC(=S)N2CC2CCCN2C[C@H](Cc2ccc(O)cc2)N2C[C@H](Cc3ccccc3)N(CCc3ccccc3)C2=S)cc1 (stereo partly drawn),.,/,/,4.5µM,/,/
CCc1nc2ccc(C(=O)N(C)Cc3ccco3)cn2c1N(CC)Cc1cccc(Br)c1,.,/,/,/,/,/
CCOc1ccc(CNC(=O)c2oc3c(c2C)-c2nn(Cc4cccc(Cl)c4)cc2CC3)cc1,.,/,.,/,/,/
Fc1ccccc1N=C1NN=C(c2ccccc2)CS1,-98.1,.,?,?,11.2µM,?
Nc1ccccc1C(=O)OCC(=O)N1CCc2ccccc21,.,/,.,.,?,.
Cc1ccsc1CN(C)C(=O)C(NC(=O)c1cccc(S(=O)(=O)N2CCOCC2)c1)C(C)C (stereo not drawn),.,?,/,.,/,13.1µM
Cc1nnc2c3ccccc3nc(N3CCN(c4cccc(Cl)c4)CC3)n12,?,/,.,/,/,/
SMILES,HCMV antiviral,Pf growth 96h,Lassa entry inh,HCV inhibitor,Marburg entry inh,Pf growth 48h
Cc1c(C(=O)NCCC2=CCCCC2)oc2ccc(S(=O)(=O)N3CCOCC3)cc12,-68.9,.,8.2µM,10µM,?,11.7µM
COc1ccc(C)cc1NC(=O)CCN1CCN(c2ccccc2F)CC1,.,?,/,.,/,?
COc1cccc(CNC(=O)Cc2ccc(-n3c(=O)[nH]c4ccccc4c3=O)cc2)c1,-97,.,?,.,?,.
COCCNC(=O)CCCn1c(SCC(=O)c2ccc(F)cc2)nc2c(sc3ccccc32)c1=O,.,/,.,/,.,/
CCn1c(SCC(=O)Nc2ccc(C)cc2)nc(O)cc1=O,.,.,.,.,.,.
COc1ccc(/C=C/C(=O)C2CC2)cc1COc1cccc(C)c1C,.,?,7.08µM,?,?,?
COc1cc(C(=S)N2CCOCC2)ccc1OC(=O)c1cc([N+](=O)[O-])c(C)c([N+](=O)[O-])c1,.,1.7µM,.,.,?,.
NN=C1c2cc([N+](=O)[O-])ccc2-c2ccc([N+](=O)[O-])cc21,/,?,/,/,/,.
O=C1[C@H]2[C@H]3[C@H](O)[C@H](O)C/C(=N/OC[C@@H](O)COCc4ccco4)[C@H]3CC[C@@H]2C(=O)N1Cc1ccccc1,/,/,/,/,.,/
COc1cc(S(=O)(=O)Nc2ccc3nc(C)sc3c2)ccc1NC(C)=O,-88,?,/,?,/,.
CC(C)c1cc(Cn2c3ccccc3c(=O)n2C(C)Cn2cc(C3=CCCCC3)nn2)on1 (stereo not drawn),.,/,/,/,/,/
CC(C)C[C@H]1CN([C@@H](Cc2ccc(O)cc2)CN2CCC[C@@H]2CN2C(=O)C(=O)NC[C@@H]2Cc2ccccc2)C(=O)C(=O)N1CC1CCCCCC1,-65,/,/,?,/,/
CCN(CC)C1=NC(=[N+](CC)CC)c2ccccc21,-103.2,0.294µM,?,?,?,0.738µM
CCOc1ccc(/C=N/NC(=O)c2[nH]ncc2Br)c(O)c1,-101,.,1.8µM,22µM,6.5µM,?
CN(C)c1ccccc1C(=O)N1CCCC(C(=O)c2ccc3ccccc3c2)C1 (stereo not drawn),.,?,?,?,?,.
CCCc1nc2ccccc2n2c(-c3ccc(C)cc3)c3c(=O)n(C)c(=O)n(C)c3c12,.,/,.,/,.,/
CCOc1cc(CNc2ccc(CNc3ncn[nH]3)cc2)ccc1OCc1ccccc1,.,13µM,.,?,?,?
CCOC(=O)C1=CCC(c2ccc(CC)cc2)N(S(=O)(=O)c2ccc(C)cc2)C1 (stereo not drawn),.,/,/,/,/,/
Cc1ccc(-c2csc3ncnc(SCC(=O)O)c23)cc1,.,.,.,.,.,.
CCCOc1ccc(-c2nnc(-c3ccco3)o2)cc1,.,11.7µM,8.2µM,.,?,.
Cc1ccccc1CN1C(=O)c2ccccc2S(=O)c2ccc(C(=O)N3CCOCC3)cc21 (stereo not drawn),.,/,.,/,.,/
CC(=Nc1ccccc1)C1=C(O)C(Cc2ccc(O)cc2)NC1=O (stereo not drawn),-69,/,?,.,.,/
O=S(=O)(Nc1ccc(-c2csc(-c3ccccc3)n2)cc1)c1ccccc1,.,0.657µM,.,?,?,.
Cc1ccc2[nH]c(O)c(N=NC(=O)CCc3ccccc3)c2c1Br,-61.2,.,.,.,.,.
COc1ccc(CCNC(=O)CCCn2c(=O)c3cccn3c3ccc(F)cc32)cc1OC,.,/,.,/,/,/
CCCCCNC(=O)CCCCCn1c(=O)[nH]c2ccsc2c1=O,.,/,.,/,?,/
